Laboratory results reported in PubChem BioAssay.
Active and inactive are the calls of the source. Unless noted, no rule for the calls is given here.

How the values were obtained:
[1] = HepG2 liver cancer cell viability effects, profiling panel, resazurin fluorescence, 24 h, PK04 Diversity Set (AID 1172); conditions: higher = more signal
[2] = basal S. cerevisiae growth modulation, no modifier, primary screen, OD600, strain BY4716, 24 h, basal condition (AID 1173); conditions: OD600, 24 h, higher = more signal, called active from +8 up or from −8 down
[3] = MM1S myeloma cell viability, profiling panel, resazurin fluorescence, basal, 24 h, PK04 Diversity Set (AID 1174); conditions: higher = more signal, called active from +8 up or from −8 down;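 also: MM1S multiple myeloma cell line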
[4] = biological target: Dihydroorotate dehydrogenase (quinone), mitochondrial (Plasmodium falciparum (isolate 3D7)) (UniProt Q08210); experiment: PfDHODH enzyme inhibitors, primary screen, biochemical, C-terminal His tag, absorbance 600 nm (AID 1175); conditions: DCIP absorbance 600 nm, higher = more signal, called active from +8 up or from −8 down;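 also: recombinant parasite enzyme with a five histidine tag at its C terminus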
[5] = P. aeruginosa biofilm formation inhibitors, primary screen, strain PAO1, LB-PBS medium, absorbance 600 nm (AID 1176); conditions: P. aeruginosa PAO1 growth/biofilm, A600, 12 h; higher = more signal
[6] = S. cerevisiae RM11-1a growth modifiers, primary screen, strain RM11-1a, OD600, basal, 24 h (AID 1177); conditions: OD600, 24 h, higher = more signal, called active from +8 up or from −8 down;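 also: cultures grown under basal conditions with no added stressor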
[7] = E. coli acrAB mutant growth effects, primary screen, E. coli filamentation inducers, strain DRC39, OD650, 24 h (AID 1178); conditions: higher = more signal, called active from +8 up or from −8 down;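 also: growth measured as culture turbidity by optical density at 650 nm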
[8] = E. coli acrAB mutant growth effects, primary screen, E. coli filamentation inducers, strain DRC39, OD650, 48 h (AID 1179);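 also: screen aims at cell division blockers that make cells filament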; conditions: E. coli DRC39 delta-acrAB growth, higher = more signal, called active from +8 up or from −8 down
[9] = RPMI8226 myeloma cell viability, profiling panel, resazurin fluorescence, basal, 24 h, PK04 Diversity Set (AID 1180); conditions: higher = more signal;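 also: RPMI8826 multiple myeloma cell line at 5000 cells per well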
[10] = biological target: E3 ubiquitin-protein ligase XIAP (Homo sapiens) (UniProt P98170); experiment: XIAP binders, primary screen, biophysical, small-molecule microarray, fluorescence 635 nm (AID 1181); conditions: small-molecule microarray binding, higher = more signal;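 also: score merges 667 nm emission and signal to noise over triplicate slides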
[11] = system: XIP peptide (Xip251-270) binding; experiment: small-molecule binders of XIP peptide, primary screen, biochemical, small-molecule microarray, fluorescence 635/667 nm, 0.1 µg/mL protein (AID 1182); conditions: fluorescent protein binding, 635 nm, higher = more signal, called active from +8 up or from −8 down
XIP peptide (Xip251-270) = experiment: small-molecule binders of XIP peptide, primary screen, biochemical, small-molecule microarray, fluorescence 635/667 nm, 0.5 µg/mL protein (AID 1183); conditions: small-molecule microarray binding, fluorescence 635 nm; higher = more signal
[12] = Plasmodium falciparum growth inhibition, primary screen, strain 3D7, DAPI fluorescence, 100 nL (AID 1184);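 also: parasites grown inside human red blood cells in medium with human serum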; conditions: P. falciparum 3D7 growth, 3 d, higher = more signal
[13] = biological target: Homeobox protein Hox-A13 (Mus musculus) (UniProt Q62424); experiment: inhibitors of HoxA13-DNA binding, primary screen, biochemical, fluorescence polarization, labeled oligonucleotide (AID 1185); conditions: 15 min, higher = more signal, called active from +8 up or from −8 down
[14] = inhibitors of hydroxyurea-induced Chk1 phosphorylation, primary screen, imaging, HeLa, phospho-Chk1 antibody, percent positive cells (AID 1186); conditions: hydroxyurea-induced phospho-Chk1 immunofluorescence imaging, higher = more signal
[15] = inhibitors of hydroxyurea-induced Chk1 phosphorylation, primary screen, imaging, HeLa, phospho-Chk1 nuclear intensity (AID 1187); conditions: hydroxyurea-induced phospho-Chk1 immunofluorescence imaging, higher = more signal

Sequence of Homeobox protein Hox-A13 (Mus musculus) (Q62424 whole entry, looked up): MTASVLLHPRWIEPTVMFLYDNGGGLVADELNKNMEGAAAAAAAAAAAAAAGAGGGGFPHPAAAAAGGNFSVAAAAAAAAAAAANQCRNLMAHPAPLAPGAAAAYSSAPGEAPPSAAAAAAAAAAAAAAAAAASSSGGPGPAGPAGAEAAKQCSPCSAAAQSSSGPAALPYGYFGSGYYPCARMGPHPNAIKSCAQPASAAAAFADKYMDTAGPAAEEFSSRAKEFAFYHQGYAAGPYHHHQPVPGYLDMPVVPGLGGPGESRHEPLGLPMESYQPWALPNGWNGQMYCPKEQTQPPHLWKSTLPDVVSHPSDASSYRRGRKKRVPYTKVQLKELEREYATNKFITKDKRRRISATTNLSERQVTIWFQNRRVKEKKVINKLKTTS
Sequence of E3 ubiquitin-protein ligase XIAP (Homo sapiens) (P98170 whole entry, looked up): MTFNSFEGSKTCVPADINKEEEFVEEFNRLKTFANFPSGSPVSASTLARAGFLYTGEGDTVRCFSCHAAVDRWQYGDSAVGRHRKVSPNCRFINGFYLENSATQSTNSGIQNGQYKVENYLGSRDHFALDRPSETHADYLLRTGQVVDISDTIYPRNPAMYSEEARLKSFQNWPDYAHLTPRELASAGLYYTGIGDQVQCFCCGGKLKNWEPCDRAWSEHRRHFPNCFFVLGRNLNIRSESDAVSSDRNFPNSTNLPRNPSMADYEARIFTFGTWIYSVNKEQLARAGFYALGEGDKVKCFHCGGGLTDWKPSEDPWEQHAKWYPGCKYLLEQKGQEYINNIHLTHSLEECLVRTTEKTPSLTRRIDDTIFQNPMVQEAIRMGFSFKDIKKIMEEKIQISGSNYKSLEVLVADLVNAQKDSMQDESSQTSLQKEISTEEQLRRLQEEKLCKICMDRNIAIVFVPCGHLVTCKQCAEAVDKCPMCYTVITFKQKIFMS
Sequence of Dihydroorotate dehydrogenase (quinone), mitochondrial (Plasmodium falciparum (isolate 3D7)) (Q08210 whole entry, looked up): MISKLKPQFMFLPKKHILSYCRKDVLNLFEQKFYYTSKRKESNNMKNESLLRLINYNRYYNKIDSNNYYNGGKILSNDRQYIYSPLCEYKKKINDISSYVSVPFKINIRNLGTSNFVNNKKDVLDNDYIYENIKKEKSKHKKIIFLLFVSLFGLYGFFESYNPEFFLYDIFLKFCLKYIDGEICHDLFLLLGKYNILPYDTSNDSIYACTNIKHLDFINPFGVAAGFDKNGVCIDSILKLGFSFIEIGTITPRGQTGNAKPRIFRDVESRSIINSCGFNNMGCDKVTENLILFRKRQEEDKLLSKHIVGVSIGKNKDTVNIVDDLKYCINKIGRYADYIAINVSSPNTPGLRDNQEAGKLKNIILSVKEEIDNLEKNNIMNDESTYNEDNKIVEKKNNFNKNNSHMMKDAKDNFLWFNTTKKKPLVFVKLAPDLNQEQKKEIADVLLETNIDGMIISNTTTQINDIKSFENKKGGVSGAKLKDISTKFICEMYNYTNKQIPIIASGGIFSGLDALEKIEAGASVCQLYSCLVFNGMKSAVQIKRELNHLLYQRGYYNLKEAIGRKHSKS

Row | Structure (SMILES) | z-score [1] | z-score [2] | z-score [3] | composite z-score [4] | z-score [5] | z-score [6] | z-score [7] | z-score [8] | z-score [9] | composite z-score [10] | composite z-score [11] | composite z-score (XIP peptide (Xip251-270)) | z-score [12] | z-score [13] | z-score [14] | z-score [15]
1 | CC(C)(C)OC(=O)CC[C@@]1(C(=O)NCCN2CCOCC2)N=C(c2ccc(OCCCO)cc2)O[C@@H]1c1ccccc1N=[N+]=[N-] | -0.583 | -0.643 (inactive) | -1.76 (inactive) | -0.462 (inactive) | 0.41 (inactive) | 0.0002 (inactive) | -0.0723 (inactive) | -0.169 (inactive) | -0.601 | 0.0877 | 0.171 (inactive) | 0.401 | -1.85 | -3.61 (inactive) | 0.17 (inactive) | 0.297 (inactive)
2 | COc1ccc([Si](C)(C)[C@H]2[C@H](CCO)O[C@@]3(C(=O)N(C)c4c(Br)cc(C)cc43)[C@@H]2C)cc1 | -6.47 | 0.0436 (inactive) | -9.16 (active) | 1.13 (inactive) | 0.814 (inactive) | 3.93 (inactive) | -0.185 (inactive) | -1.4 (inactive) | -6.31 | 0.184 | 0.307 (inactive) | 0.837 | -2.71 | -5.78 (inactive) | -1.08 (inactive) | -1.73 (inactive)
3 | C=CCOC(=O)[C@@H]1[C@H]2C(=O)O[C@H](c3ccccc3)[C@H](c3ccccc3)N2[C@H](c2ccc(OCCOC(=O)[C@@H]3C[C@@H]4C(=O)N[C@@H](Cc5ccccc5)C(=O)N4[C@@H]3c3ccc(O)cc3)cc2)[C@@]12C(=O)Nc1ccc(I)cc12 | -0.437 | 0.963 (inactive) | 0.372 (inactive) | -0.0246 (inactive) | 2.1 (inactive) | 1.91 (inactive) | -0.0033 (inactive) | -1.53 (inactive) | 0.411 | 0.104 | 0.895 (inactive) | 0.736 | -1.95 | -0.584 (inactive) | 0.193 (inactive) | 0.453 (inactive)
4 | COCCOC(=O)N1C(=O)[C@@]2(c3cc(C#Cc4ccc(OC)cc4)ccc31)[C@H](c1ccc(O)cc1)N1[C@H](c3ccccc3)[C@H](c3ccccc3)OC(=O)[C@H]1[C@@H]2C(=O)NC[C@H](O)c1ccccc1 | -0.372 | 0.895 (inactive) | -0.5 (inactive) | 1.49 (inactive) | 0.429 (inactive) | 0.95 (inactive) | 0.351 (inactive) | -0.206 (inactive) | -0.573 | -0.296 | 0.27 (inactive) | 0.77 | -1.66 | -0.934 (inactive) | -0.192 (inactive) | 0.249 (inactive)
5 | COC(=O)[C@@]1(Cc2ccc(OC)cc2)[C@H]2c3cc(C(=O)N4CCCC4)n(Cc4ccsc4Br)c3C[C@H]2CN1C(=O)c1ccccc1 | -1.78 | 0.567 (inactive) | -8.06 (active) | 0.276 (inactive) | 0.576 (inactive) | -0.0289 (inactive) | -0.0187 (inactive) | 0.126 (inactive) | -4.31 | 0.244 | -0.0625 (inactive) | 0.75 | -1.59 | -5.51 (inactive) | -0.592 (inactive) | -1.13 (inactive)
6 | CCc1oc(CC[C@@H](CO)NC(=O)NCCn2cc(C3(O)CCCCC3)nn2)c(C(=O)OC)c1C(=O)OC | -0.676 | -1.16 (inactive) | -0.658 (inactive) | -0.32 (inactive) | -0.109 (inactive) | -0.298 (inactive) | -0.247 (inactive) | -0.64 (inactive) | -0.626 | -0.0078 | 1.53 (inactive) | 0.875 | -0.397 | -3.56 (inactive) | 0.259 (inactive) | -0.0163 (inactive)
7 | CCOC(=O)C[C@H]1[C@H](OC(=O)Cc2ccc3c(c2)OCO3)[C@@H](NC(=O)c2ccc(-c3ccccc3)cc2)c2cc(OCCCO)ccc2N1C(=O)c1ccc2ccccc2n1 | 0.138 | -2.85 (inactive) | 0.878 (inactive) | -2.91 (inactive) | -0.906 (inactive) | -1.63 (inactive) | 1.26 (inactive) | 0.455 (inactive) | 0.356 | -0.102 | -0.458 (inactive) | 0.447 | -2.38 | -1.61 (inactive) | 0.455 (inactive) | 0.46 (inactive)
8 | O=C1C2C=CC(C(O)C(c3ccccc3)c3ccccc3)N(n3cnnc3)C2C(=O)N1Cc1ccccc1 (centres undefined) | 0.264 | -1.94 (inactive) | -1.15 (inactive) | -0.436 (inactive) | 0.285 (inactive) | -0.255 (inactive) | -0.514 (inactive) | -0.305 (inactive) | -1.11 | 0.223 | 0.23 (inactive) | 0.664 | -0.528 | -3.79 (inactive) | 0.414 (inactive) | -0.402 (inactive)
9 | COc1ccc(C(O)C2C=CC3C(=O)N(c4ccccc4)C(=O)C3N2Nc2ccc(C(C)C)cc2)cc1OCc1ccccc1 (centres undefined) | -0.217 | -1.78 (inactive) | -0.0284 (inactive) | 0.785 (inactive) | 2.33 (inactive) | 0.165 (inactive) | -1.91 (inactive) | -1.38 (inactive) | -0.291 | -0.0535 | 0.658 (inactive) | 0.8 | 0.1 | -0.47 (inactive) | -0.309 (inactive) | -0.472 (inactive)
